In the library only some 21% were active in any assay of this set; here they are far more common.
Cycloheximide cs – counter-screen hit for Shiga toxin inhibitors, cycloheximide | cell reporter, cycloheximide protein synthesis inhibition counterscreen | max response, % | AID 2314 | actives 12% (n = 300,000); in the data active = max response mostly above about 13%, no sharp cut-off; inactive = mostly below about 14%; also: read at 38.3 µM for the half of the compounds with a filed dose; 0% is about no effect
Sm TGR block – blocks Schistosoma mansoni thioredoxin glutathione reductase; purified TGR, DTNB reduction, TNB absorbance 405 nm; Potency, µM (series often up to 114 µM), without a hit: at the top dose activity change, negative = inhibition, usual class: inhibitors; actives 3% (n = 360,000); AID 485364; also: potency is read from the fitted curve at half-maximal effect; % is scaled to controls: 0 for no effect and ±100 for the full control effect; nearly all actives have a fitted effect of over 60% in size
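TGR 20 nM + NADPH 100 uM (dispensed conc.), cpd preinc 15 min RT; start with NADPH (500 uM addition) then DTNB (15 mM addition). Kinetic TNB absorbance, 405 nm filter. Four-parameter Hill fit across titration.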
Shiga inhibitor – inhibitors of Shiga toxin in Vero cells; Vero cells, Shiga toxin protein synthesis inhibition reporter; inhibition, % at 38.7 µM; actives 9.2% (n = 290,000); in the data active = inhibition mostly above about 28%, no sharp cut-off; inactive = mostly below about 43%; also: 0% is about no effect
Pf growth 96h – P. falciparum growth inhibition at 96 hour, primary screen for plastid delayed-death inhibitors. P. falciparum luciferase reporter growth, 96 h. Potency, µM (series often up to 28.7 µM), without a hit: at the highest dose activity change, negative = inhibition, hits mostly inhibitors. actives 6.9% (n = 320,000); also: potency is read from the fitted curve at half-maximal effect; % is scaled to controls: 0 for no effect and ±100 for the full control effect
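Parasite growth measured via integrated firefly luciferase reporter in P. falciparum. Infected erythrocytes at 2% hematocrit, 0.05% parasitemia final were treated 96 hours at 37 C under 5% CO2, and luminescence was read.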
Pf growth 48h – inhibits P. falciparum growth in the first generation, 48 h. P. falciparum luciferase growth in erythrocytes, 48 h. Potency, µM (titrated, usually from 28.7 µM), inactives show top-dose activity change, negative = inhibition, most hits filed as inhibitors. actives 5.9% (n = 310,000). AID 504832; also: potency is read from the fitted curve at half-maximal effect; % is scaled to controls: 0 for no effect and ±100 for the full control effect
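Firefly luciferase activity from engineered P. falciparum reports growth; inhibitors lower the luminescent signal. Cultures contained 2% hematocrit erythrocytes at 0.1% final parasitemia.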
NS1 function inh – inhibitors of influenza NS1 protein function. actives 0.4% (n = 270,000). AID 2326. Potency, µM (highest dose often 46.1 µM), for inactives: at the highest dose activity, positive = more growth; calls by dose curve; also: potency is read from the fitted curve at half-maximal effect; actives are rising curves; nearly all actives have a fitted effect of over 50% in size
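S. cerevisiae expressing influenza A NS1, grown in glucose, washed, then diluted 1:100 into pH 6.0 -URA galactose medium with 23 nl compound. Growth recovery read as OD600; NS1-free strain serves as control.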
Starred values were filed as active, the others as inactive; i = inactive; u = inconclusive; x = no result given; [ ] = dose if it differs, or a comment. Unless noted, calls follow the shape of the dose curve; as a rule, active = well fitted curve in the direction sought with a large enough effect; inconclusive = small, poorly fitted or top-dose-only effect, or another doubt; inactive = no such curve, though single readings can be large; an effect the other way counts as inactive or inconclusive.

SMILES	Cycloheximide cs	Sm TGR block	Shiga inhibitor	Pf growth 96h	Pf growth 48h	NS1 function inh
Cc1ccc2cc(C(c3nnnn3C3CCCC3)N3CCN(c4ccccc4)CC3)c(=O)[nH]c2c1 (configuration not stated)	-3	13µM*	-4	u	u	13%
CCN(CC)S(=O)(=O)c1ccc(C(=O)NCc2ccc3c(c2)OCO3)cc1	-1	4%	22	u	-8%	x
NC(=O)c1ccc(NC(=O)CCN2C(=O)c3ccccc3C2=O)cc1	-1	4%	-10	4%	10%	-1%
Cc1cc(C)c(OCC(=O)NCC(c2ccco2)N2CCCCC2)c(C)c1 (configuration not stated)	x	-1%	x	12µM*	13µM*	x
COc1ccc(OC)c(NC(=O)c2cc(=O)c3c(C)cc(C)cc3o2)c1	x	-5%	x	x	x	x
CSc1ccc(CN(C)Cc2cc(=O)oc3c(C)c(C)ccc23)cc1	-4	-5%	-6	-16%	u	1%
Cc1ccnc(SCCn2c(N3CCC(C)CC3)nc3c2c(=O)n(C)c(=O)n3C)n1	x	x	x	x	x	-11%
O=C1N(Cc2cccc(Cl)c2)C[C@@H]2C[C@@H](c3ccccn3)N3CCC[C@@]123	-1	10µM*	-13	u	u	2%
CCc1nn(CC(=O)N(C)Cc2ccccc2)c(=O)c2cc3sccc3n12	x	-1%	x	x	x	x
COc1ccc(NC2=CC(=O)CC(C)(C)C2)cc1	-2	-5%	15	9%	39%	1%
COc1cccc(C2CC(=O)N3CN(c4ccccc4F)CSC3=C2C#N)c1 (configuration not stated)	-6	35µM*	-22	1%	x	4%
Oc1ccccc1Nc1nc(-c2ccccc2)c2cc(Cl)ccc2n1	x	0%	x	x	x	x
COc1ccccc1CN(Cc1cc2c(C)ccc(C)c2[nH]c1=O)Cc1nnnn1Cc1ccco1	1	45µM*	-10	x	4.7µM*	8%
CCCN1C(=O)/C(=C/c2ccc(C)o2)NC1=S	16	6.3µM*	30	u	-7%	x
Cc1ccc(OCC(=O)c2ccc3c(c2)CCCC3)cc1C	36*	17%	92*	0%	72%	8%
Cc1cc(NC(=O)CSc2nc3c(cc2C#N)CCC3)no1	29*	4%	97*	-2%	131%	10%
NC(N)=NC[C@@H]1CCCCCCN1	x	x	x	x	x	6%
Cc1ccc(S(=O)(=O)NCCCCCC(=O)Nc2cccc(C)c2)cc1	-3	0%	-3	12µM*	-10%	-36%
CC(C)c1ccc(N=C2NN=C(c3cccs3)CS2)cc1	41*	4%	87*	42%	59%	15%
O=C(COc1ccc(Cl)cc1)NCCc1csc(-c2cccc(F)c2)n1	x	0%	x	x	x	x
CCN(CC)C(=O)Cn1cnc([N+](=O)[O-])n1	-3	1%	-8	53%	1%	-3%
CCCc1ccc(OCc2ccc(C(=O)N3CCCC3)o2)cc1	22*	-15%	149*	23%	10µM*	-63%
CC(=O)Nc1ccc(S(=O)(=O)N2CCN=C2SCc2ccc(C)cc2)cc1	50*	-19%	88*	53%	45%	-12%
CCc1nc(SCC(=O)Nc2cccc3ccccc23)[nH]c(=O)c1C	-5	-18%	-8	-14%	0%	10%
Cn1cccc1/C=N/NC(=O)c1cc2ccccc2cc1O	21*	-3%	67*	0%	u	-13%
SMILES	Cycloheximide cs	Sm TGR block	Shiga inhibitor	Pf growth 96h	Pf growth 48h	NS1 function inh
COc1ccc(C2=Nn3c(nnc3-c3cccc(OC)c3OC)SC2)cc1	-3	x	-8	x	x	x
CCCC(=O)NC(=S)Nc1ccc(Cl)cn1	30*	35%	55	-5%	8%	-56%
Cn1c(=O)n(Cc2ccccc2)c(=O)c2c1nc1n2CCN1c1ccccc1	x	-6%	x	x	x	x
CCOC(=O)c1ccccc1NC(=O)c1cc2c(s1)-c1ccccc1SC2	x	0%	x	x	x	x
O=C(NCc1ccccc1)c1nc2ccccc2s1	23*	6%	37	111%	u	x
Cc1ccc(/C=N/NC(=O)NC23CC4CC(CC(C4)C2)C3)o1	29*	u	150*	u	u	1%
CCOC(=O)C1CCN(CCC(=O)Nc2ccccc2OC)CC1	x	-6%	x	x	x	x
O=C(/C=C/c1cc(Br)ccc1F)Nc1cccnc1	26*	20%	39*	20%	3%	-43%
CCn1c(SCC(=O)Nc2nc(C)cs2)nnc1-c1ccoc1C	4	-11%	-15	3%	x	5%
O=C(CSc1nc2ccccc2o1)N1CCOCC1	27*	6%	42*	61%	17%	2%
O=C(CN1CCN(S(=O)(=O)c2ccccc2Cl)CC1)NCC1(N2CCOCC2)CCCCC1	x	-6%	x	u	12µM*	x
Cc1cc(C)cc(NC(=O)N2CCCC2C(=O)Nc2ccc(-n3cnnn3)cc2)c1 (configuration not stated)	-3	-7%	3	-8%	x	-9%
N#Cc1ccc(C23CC4(C2)[C@H](CN(Cc2ccc(C(F)(F)F)cc2)[C@@H]4c2ccccc2)C3c2ccc(Cl)nc2)cc1 (some centres not stated)	-2	-34%	-5	13µM*	12µM*	0%
CCOC(=O)c1ccc(Nc2ncccc2[N+](=O)[O-])cc1	35*	6%	62*	0.59µM*	253%	0%
CCCc1ccc2oc(C(=O)NCCN3CCCC(C(N)=O)C3)c(C)c2c1 (configuration not stated)	8	u	-4	0%	-3%	-3%
CNC(=O)C(=O)NCC1OCCCN1S(=O)(=O)c1ccc(F)cc1C (configuration not stated)	-5	0%	-2	9%	-5%	2%
CN(C)Cc1ccc(C(C)(C)C)cc1-c1cc(C(C)(C)C)ccc1CN(C)C	x	x	x	x	x	-8%
Cc1cccc(NCCC(=O)c2ccc([N+](=O)[O-])cc2)c1C	3	x	11	38%	6%	-2%
COc1ccc2c(c1)[nH]c1c(=O)n(Cc3ccccn3)cnc12	11	23%	3	x	-4%	4%
CN(C)CCCOc1ccc2c(c1)Sc1ccccc1CC2=O	21*	-17%	23	-29%	5%	13%
Cc1cc(C(F)(F)F)nc(-n2cc(-c3ccccc3)nn2)n1	-2	6%	1	u	6%	-3%
CCOC(=O)C1CCCN(Cc2c(C(=O)N3CCCCC3)nc3c(C)cccn23)C1 (configuration not stated)	2	-9%	11	23%	-12%	-3%
COc1ccc(OC)c(C(=O)COC(=O)c2cccnc2SC)c1	x	6%	x	39%	-16%	x
CC(=O)N1c2ccc(S(=O)(=O)N(C)CC(=O)N(Cc3ccccc3)C(C)C)cc2CC1C (configuration not stated)	x	-1%	x	x	x	x
Cn1cccc1C(=O)OCc1ccc(F)cc1	19*	-9%	50	24%	37%	-2%
Cc1ccc(N=Cc2c(O)n(-c3cc(Cl)ccc3N3CCOCC3)c(=O)c3ccccc23)cc1C	1	7%	-17	x	2.6µM*	22%

Source: PubChem BioAssay (National Center for Advancing Translational Sciences (NCATS))
